Screening data (PubChem BioAssay)
Shown are actives, neighbours in structure and some others; about 1.2% of the full set was active somewhere.
GSH fluor: compound fluoresces at 488/530 nm on GSH beads | GSH beads flow cytometry, compound fluorescence 488/530 nm; active compounds read high | fluorescence (KMESF) at 10 µM | actives 0.25% (n = 190,000) | AID 1776; in the data active = fluorescence above about 89;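 also: glutathione beads carrying GST-tagged Bcl family fusion proteins plus one bare bead set; values are compound well signal with DMSO vehicle wells as background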
RGS16-Gao: regulators of human RGS16-Galphao interaction; O15492+P09471; bead-based flow cytometry RGS16-Galphao binding, fluorescence; actives lie on both sides; binding response (% of control), % at 10 µM; actives 0.38% (n = 220,000);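 also: Galphao activated by GDP with aluminum fluoride before binding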
RGS7-Gao: regulators of human RGS7-Galphao interaction | P09471 | Multiplexed bead flow cytometry, RGS7-Galphao binding; actives lie on both sides | binding response (% of control), % at 10 µM | actives 0.35% (n = 220,000) | AID 1439; in the data active = binding response below about 49% or above about 150%; inconclusive = no clear call, values can overlap the other calls; inactive = in between;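 also: fluorescent Galphao held in activated GDP-AlF4 state binding bead-coupled RGS7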
Target sequence (P09471 whole entry, looked up): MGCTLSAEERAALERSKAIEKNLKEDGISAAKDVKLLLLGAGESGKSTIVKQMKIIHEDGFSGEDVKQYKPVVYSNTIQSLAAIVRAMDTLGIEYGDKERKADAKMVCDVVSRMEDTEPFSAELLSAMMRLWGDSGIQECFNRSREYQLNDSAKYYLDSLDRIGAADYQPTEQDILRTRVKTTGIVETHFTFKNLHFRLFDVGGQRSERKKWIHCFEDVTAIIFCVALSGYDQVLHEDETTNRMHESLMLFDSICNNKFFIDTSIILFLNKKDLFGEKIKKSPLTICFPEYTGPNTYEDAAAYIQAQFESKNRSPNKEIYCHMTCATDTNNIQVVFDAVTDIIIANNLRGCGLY
RGS8-Gao: regulators of human RGS8-Galphao interaction | AID 1423 | response (percent of control binding), % at 10 µM | actives 0.34% (n = 220,000) | multiplexed bead flow cytometry, RGS8-Galphao binding; actives lie on both sides; in the data active = response below about 60% or above about 140%; inactive = in between;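 also: Galphao activated as the GDP aluminium fluoride complex binding bead-coupled RGS8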
Avidin fluor: avidin bead compound fluorescence profile; Avidin beads, compound fluorescence 488/530 nm, flow cytometry; active compounds read high; fluorescence (KMESF) at 10 µM; actives 0.38% (n = 220,000); in the data active = fluorescence above about 47
RGS4-Gao reg: human RGS4-Galphao interaction regulation. P09471. Multiplexed bead flow cytometry, RGS4-Galphao binding; actives lie on both sides. binding response (% of control), % at 10 µM. actives 0.33% (n = 220,000); in the data active = binding response below about 49% or above about 150%; inactive = in between;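 also: fluorescent Galphao activated with aluminum fluoride binding bead-coupled RGS4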
RGS4-Gao HTS: regulators of human RGS4-Galphao interaction | RGS4–Galpha-o binding response, % at 10 µM | AID 1504 | actives 99% (n = 1,600) | multiplexed bead flow cytometry, RGS–Galpha-o binding | shares compounds with RGS16-Gao;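 also: fluorescently labeled Galpha-o bound to GDP with aluminium fluoride binding biotinylated RGS beads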
Target sequence (P09471 whole entry, looked up): as above
Target sequence (P49798 whole entry, looked up): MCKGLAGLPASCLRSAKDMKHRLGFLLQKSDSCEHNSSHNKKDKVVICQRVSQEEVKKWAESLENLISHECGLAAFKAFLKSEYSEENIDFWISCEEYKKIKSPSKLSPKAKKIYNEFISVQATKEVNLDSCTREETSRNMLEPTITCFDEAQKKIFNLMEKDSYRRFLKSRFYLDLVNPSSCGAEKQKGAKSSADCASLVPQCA
Biotin-avidin: counter-screen: compounds disrupting biotin binding to avidin beads. AID 1783. streptavidin beads, fluorescein-biotin binding, flow cytometry. inhibition, % at 10 µM. shares compounds with RGS16-Gao. 1,700 tested, under 10 active;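 active = inhibition above 50%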;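 also: median green fluorescence of gated singlet beads compared with DMSO control wells; 0% = DMSO wells and 100% = complete loss of bead fluorescence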
RGS8-Gao single: RGS8-Galphao interaction regulation, single point confirmation; shares compounds with RGS16-Gao; actives 3% (n = 1,700); binding response (% of control), % at 10 µM; AID 1836; bead-based flow cytometry RGS8-Galphao binding, fluorescence; actives lie on both sides; in the data active = binding response below about 72% or above about 130%; inactive = in between;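 also: Galphao activated as GDP AlF4 complex before binding bead RGS8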
RGS7-Gao confirm: confirmation of regulators of human RGS7-Galphao interaction. shares compounds with RGS16-Gao. bead-based flow cytometry RGS7-Galphao binding; actives lie on both sides. actives 7.8% (n = 1,700). response (percent of control binding), % at 10 µM; in the data active = response below about 75% or above about 130%; inactive = in between;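 also: fluorescent Galphao activated with GDP and aluminum fluoride binding bead-coupled RGS7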
RGS16-Gao conf: confirmation of regulators of human RGS16-Galphao interaction. AID 1838. response (% of control binding), % at 10 µM. shares compounds with RGS16-Gao. actives 4% (n = 1,700). bead-based flow cytometry, RGS16-Galphao binding; actives lie on both sides; in the data active = response below about 74% or above about 130%; inactive = in between;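 also: Galphao activated as the GDP aluminium fluoride complex binding bead-coupled RGS16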
RGS4-Gao single: RGS4-Galphao interaction regulation, single point confirmation. shares compounds with RGS16-Gao. RGS4-Galphao binding, multiplexed bead flow cytometry; actives lie on both sides. binding response (% of control), % at 10 µM. actives 4% (n = 1,700); in the data active = binding response below about 74% or above about 130%; inactive = in between
RGS19-Gao conf: confirmation of regulators of human RGS19-Galphao interaction; shares compounds with RGS16-Gao; bead-based flow cytometry RGS19-Galphao binding; actives lie on both sides; response (percent of control binding), % at 10 µM; actives 5% (n = 1,700); AID 1841; in the data active = response below about 50% or above about 160%; inactive = in between;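 also: 100% = no compound control and 0% = blank background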
The depositor's hits bear a star; ? = inconclusive; nt = no result given; [ ] = another dose, or the depositor's remark. Unless noted, no rule for the calls is given here.

SMILES	GSH fluor	RGS16-Gao	RGS7-Gao	RGS8-Gao	Avidin fluor	RGS4-Gao reg	RGS4-Gao HTS	Biotin-avidin	RGS8-Gao single	RGS7-Gao confirm	RGS16-Gao conf	RGS4-Gao single	RGS19-Gao conf
CCN(CC)S(=O)(=O)c1cc(C(=O)Nc2nncs2)c(Cl)cc1Cl	14	57	nt	77	nt	105	nt	0	97	96	91	94	91
COc1ccc2cc(CCNC(=O)C3CCCC3)c(=O)[nH]c2c1	25	228	109	147*[activator]	4	111	111*	0	105	101	107	104	110
COCCCn1c(SCC(=O)NCc2ccccc2)nc2ccccc2c1=O	14	112	108	105	6	106	nt	nt	nt	nt	nt	nt	nt
CCc1nnc(NC(=O)c2cccc(S(=O)(=O)N3CCN(c4ccccc4)CC3)c2)s1	27	145	150*[activator]	127	5	140	140*	0	103	102	103	105	108
CCn1c(SCc2cccc(C(F)(F)F)c2)nnc1-c1ccco1	23	21	42*	48*	11	46*	nt	0	99	91	100	99	103
Cc1sc2ncnc(Sc3nnc4sc5ccccc5n34)c2c1C	8	292*[activator]	129	111	16	208*[activator]	nt	-1	99	98	104	98	92
CCOc1ccccc1C(=O)N1CCN(c2cccc(Cl)c2)CC1	7	103	100	100	10	99	nt	nt	nt	nt	nt	nt	nt
CN(C)C(=O)CSC1c2ccccc2C(=O)N1c1ccccc1 (stereo not given)	26	-8	15*	9.1*	-2	23*	nt	-2	104	98	107	101	113
OC(CSc1c(Cl)cccc1Cl)CN1CCN(c2ccccc2F)CC1 (stereo not given)	31	100	97	100	12	99	nt	nt	nt	nt	nt	nt	nt
CC(C)C(=O)N(Cc1ccccc1)c1ccccn1	38	244*[activator]	208*[activator]	113	116*	251*[activator]	nt	-2	102	98	100	100	100
COC(=O)CCC(=O)NNC(=O)c1ccc(Cl)cc1Cl	42	32	175*[activator]	84	113*	104	104*	nt	nt	nt	nt	nt	nt
COC(=O)c1cc(C)sc1NC(=O)c1cccnc1	46	nt	nt	nt	nt	nt	nt	2	100	101	99	100	99
CNc1ncc(-c2nnnn2-c2ccccc2)c(-c2ccccc2)n1	nt	107	?	105	7	109	nt	nt	nt	nt	nt	nt	nt
O=S(=O)(NCC(Nc1ccc(Cl)cc1)c1ccccc1)c1ccccc1 (stereo not given)	7	103	101	101	3	100	nt	nt	nt	nt	nt	nt	nt
COc1ccc(-c2coc3c(CN4CCOCC4)c(O)ccc3c2=O)cc1	nt	102	?	102	8	104	nt	nt	nt	nt	nt	nt	nt
O=C(NC(Cc1c[nH]c2ccccc12)C(=O)O)/C(=C/c1ccc(F)cc1)NC(=O)c1ccccc1 (stereo not given)	nt	94	?	92	7	89	nt	nt	nt	nt	nt	nt	nt
CCNC(=O)c1ccccc1NC(=O)c1cccc(S(=O)(=O)N2CCOCC2)c1	22	-4.5*	-3.6*	6.6*	-3	-14*	nt	0	102	104	103	101	101
O=C1c2ccccc2NC(c2cccc(F)c2)N1Cc1ccco1 (stereo not given)	19	53	31*	51*	1	43*	nt	-1	100	103	100	101	102
COc1ccccc1Nc1nc(NCc2ccco2)nc(N)c1[N+](=O)[O-]	nt	104	?	102	4	100	nt	nt	nt	nt	nt	nt	nt
O=C(CNC(=O)/C(=C\c1ccccc1)NC(=O)c1ccc(Br)cc1)OCc1ccccc1	24	94	96	99	11	98	nt	nt	nt	nt	nt	nt	nt
CCC(Oc1ccccc1)C(=O)N(Cc1ccccc1)c1ccccn1 (stereo not given)	24	100	90	97	10	93	nt	nt	nt	nt	nt	nt	nt
CCOc1ccc2nc(NC(=O)C(NS(=O)(=O)c3cccc4nsnc34)C(C)C)sc2c1 (stereo not given)	22	118	137	131	2	153*[activator]	nt	0	101	105	103	103	105
Cc1nn(C(C)(C)C)c(OC(=O)c2ccco2)c1Sc1ccccc1	14	100	92	100	32	99	nt	nt	nt	nt	nt	nt	nt
CCC(OC(=O)c1cc2sccc2n1C)C(=O)NCC1CCCO1 (stereo not given)	43	203*[activator]	161*[activator]	107	47*	190*[activator]	nt	-1	101	95	99	99	106
CN(C)C(=S)Nc1ccc2c(c1)OCO2	10	95	95	94	9	97	nt	nt	nt	nt	nt	nt	nt
SMILES	GSH fluor	RGS16-Gao	RGS7-Gao	RGS8-Gao	Avidin fluor	RGS4-Gao reg	RGS4-Gao HTS	Biotin-avidin	RGS8-Gao single	RGS7-Gao confirm	RGS16-Gao conf	RGS4-Gao single	RGS19-Gao conf
COc1ccc(OC)c(NC(=O)COC(=O)CN(C)S(=O)(=O)c2ccc(C)cc2)c1	7	113	102	104	3	104	nt	nt	nt	nt	nt	nt	nt
C=CCn1c(=O)c2c(nc3n2CCS3)n(C)c1=O	12	106	107	99	7	105	nt	nt	nt	nt	nt	nt	nt
Cc1ccc(C2=N/C(=C\N3CCCCC3)C(=O)O2)cc1	31	204*[activator]	169*[activator]	115	89*	198*[activator]	nt	-2	101	101	101	103	99
CC(=O)Nc1ccc(NC(=O)c2ccco2)cc1	15	-100*	85	69	8	83	83*	-1	102	97	102	101	94
C/C(=N\NC(=O)Cc1cccn1C)c1ccc2ccccc2c1	9	53	36*	36*	1	68	68*	1	102	101	103	103	126
Cc1nn(CCC(=O)O)c(C)c1C	16	107	165*[activator]	93	79*	103	103*	0	100	95	105	100	105
